This passage reports Potency and outcome results from PubChem BioAssay (NCATS).

Assay [1] concerns the target Tyrosine-protein kinase Yes (Homo sapiens) (UniProt P07947). Briefly: qHTS for small molecule inhibitors of Yes1 kinase: Primary Screen (AID 686947). Also: nearly all actives have a fitted effect of over 60% in size. Also: potency is read from the fitted curve at half-maximal effect. Summed up: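 ADP-Glo luminescence reports ADP formed by 4 nM Yes1 phosphorylating poly(E4Y) (0.3 mg/mL) with 0.1 mM ATP for 60 min at room temperature, following 20 min compound preincubation; normalised between DMSO wells with and without enzyme.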
In general terms: qHTS replaces the single test concentration by a dilution series.

Assay [2] is described as follows: qHTS for small molecule inhibitors of Yes1 kinase: Counter Assay (AID 686950).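 Also: no kinase present so only ADP-Glo detection of a fixed ADP amount is tested; luminescence from ADP-Glo reporting ADP in a fixed ATP and ADP mixture; series mostly up to about 77 µM.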 Summed up:
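ADP-Glo luminescence read after a 60 min room-temperature incubation of compound with an ATP/ADP mix (0.08 mM/0.02 mM) and no kinase, following a 20 min compound preincubation. Signal scaled between ATP+ADP (max) and 0.1 mM ATP-only (min) wells; Tris pH 7.5, Mg2+, DTT.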

A number with no mark means an inactive call. Records with an inconclusive call do not appear. Entries that show only a call come without a potency. Active and inactive are the calls of the source. Calls follow the shape of the dose curve; as a rule, active = well fitted curve in the direction sought with a large enough effect; inconclusive = small, poorly fitted or top-dose-only effect, or another doubt; inactive = no such curve, though single readings can be large; an effect the other way counts as inactive or inconclusive.

Tyrosine-protein kinase Yes (Homo sapiens), sequence (P07947 whole entry, looked up): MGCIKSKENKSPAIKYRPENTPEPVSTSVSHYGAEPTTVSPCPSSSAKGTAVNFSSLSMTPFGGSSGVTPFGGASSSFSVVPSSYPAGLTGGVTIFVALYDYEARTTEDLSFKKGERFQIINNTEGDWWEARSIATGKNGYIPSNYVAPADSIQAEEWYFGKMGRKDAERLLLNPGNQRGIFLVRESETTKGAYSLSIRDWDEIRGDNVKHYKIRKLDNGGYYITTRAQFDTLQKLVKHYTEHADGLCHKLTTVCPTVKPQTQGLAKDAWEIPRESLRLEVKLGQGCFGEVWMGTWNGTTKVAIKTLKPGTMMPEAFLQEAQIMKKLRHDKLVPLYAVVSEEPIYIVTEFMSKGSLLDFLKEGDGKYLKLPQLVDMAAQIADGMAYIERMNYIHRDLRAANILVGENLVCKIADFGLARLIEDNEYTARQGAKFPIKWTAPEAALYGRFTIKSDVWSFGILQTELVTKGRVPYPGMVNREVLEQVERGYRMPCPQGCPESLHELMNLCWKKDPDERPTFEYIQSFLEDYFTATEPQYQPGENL

In the case of `Fc1cc(-c2cccc3ncc(-c4cnn(C5CCNCC5)c4)nc23)cc(F)c1CN1CCOCC1`, the Potency in assay [1] is 308 nM (active). The outcome in assay [2] was inactive.
The matching figures for `CN(c1ncccc1CNc1nc(Nc2ccc3c(c2)CC(=O)N3)ncc1C(F)(F)F)S(C)(=O)=O`: 194 nM (active) and “inactive”.
The corresponding values for `Cc1cccc(C=NNc2cc(N3CCOCC3)nc(OCCc3ccccn3)n2)c1` are “inactive” and “inactive”.
The corresponding values for `Nc1ccc(C(=O)c2cc3c(ccc4ccccc43)[nH]2)cc1` are 30700 nM (active) and “inactive”.
`C=CC(=O)Nc1cc2c(Nc3ccc(F)c(Cl)c3)ncnc2cc1C#CC(C)(C)N1CCN(C)CC1`: the Potency in assay [1] was 97.2 nM (active). For the same molecule, the call in assay [2] was inactive.
The corresponding values for `CC(=O)SC[C@@H](C)C(=O)N1CCC[C@H]1C(=O)N[C@@H](Cc1ccccc1)C(=O)O` are “inactive” and “inactive”.
As for `Cc1cnc(-c2cnc(NCCNc3ccc(C#N)cn3)nc2-c2ccc(Cl)cc2Cl)[nH]1`, the Potency result in assay [1] is “inactive”. Besides, the molecule was classed as inactive in assay [2].
For `NC(=O)c1c(OCc2c(F)cc(Br)cc2F)nsc1NC(=O)NCCCCN1CCCC1`, the Potency in assay [1] is 1.9 nM (active). Besides, the molecule was called inactive in assay [2].
The corresponding values for `O=C(O)c1ccc2cc(-c3ccc(O)c(C45CC6CC(CC(C6)C4)C5)c3)ccc2c1` are “inactive” and “inactive”.
The corresponding values for `O=C(C=Cc1cccnc1)NCCCCC1CCN(C(=O)c2ccccc2)CC1` are “inactive” and “inactive”.
Take `Nc1nccc(Oc2ccc(NC(=O)c3c[nH]cc(-c4ccc(F)cc4)c3=O)cc2F)c1Cl`: the Potency in assay [1] is 48700 nM (active). In addition, the outcome in assay [2] was inactive.
Turning to `Cc1[nH]c2ccccc2c1CCNCc1ccc(C=CC(=O)NO)cc1`, the Potency in assay [1] is 13700 nM (active). Also, the molecule was classed as inactive in assay [2].
The corresponding values for `CC(=O)OCCN1C(=O)c2c(C)nc3ccc(S(=O)(=O)N4CCOCC4)cc3c2C1=O` are “inactive” and “inactive”.
The corresponding values for `Cc1cc(Nc2cc(N3CCN(C)CC3)nc(C=Cc3ccccc3)n2)n[nH]1` are 30.7 nM (active) and “inactive”.
The matching figures for `Cc1cn2c(-c3cn[nH]c3)cnc2c(Nc2ccc(C(=O)N3CCNCC3)cc2F)n1`: 21800 nM (active) and “inactive”.
`COc1cc2ncnc(Nc3ccc(F)c(Cl)c3)c2cc1NC(=O)C=CCN1CCCCC1`: the Potency in assay [1] was 194 nM (active). Further, the molecule was called inactive in assay [2].
Turning to `COc1cccc2nc(-c3cccs3)nc(NN3C(=O)C=C(C)C3=O)c12`, the Potency entry in assay [1] is “inactive”. The molecule was classed as inactive in assay [2].
In the case of `Nc1nc(Nc2ccc(S(N)(=O)=O)cc2)nn1C(=O)c1c(F)cccc1F`, the Potency in assay [1] was 772 nM (active). The call in assay [2] was inactive.
The matching figures for `O=C(Nc1cc(C(F)(F)F)cc(C(F)(F)F)c1)c1cc(Cl)ccc1O`: “inactive” and “inactive”.
On to `Cc1ccc(C(=O)Nc2cccc(C(F)(F)F)c2)cc1-c1ccc2nc(NCCN3CCOCC3)ncc2c1`, for which the Potency in assay [1] is 7.7 nM (active). For the same molecule, in assay [2], the outcome was inactive.
The corresponding values for `Nc1nc(-c2nn(Cc3ccccc3F)c3ncccc23)nc(N)c1N1CCOCC1` are “inactive” and “inactive”.
The corresponding values for `CC(C)(C)c1cc(NC(=O)Nc2ccc(-c3cn4c(n3)sc3cc(OCCN5CCOCC5)ccc34)cc2)no1` are “inactive” and “inactive”.
The matching figures for `CC1(C)OC2=C(C(=O)c3ccccc3C2=O)[C@H](NCc2ccccc2)[C@H]1O`: “inactive” and “inactive”.
In the case of `CCCCc1nc2cc(C=CC(=O)NO)ccc2n1CCN(CC)CC`, in assay [1], the Potency result is “inactive”. Also, in assay [2], the call was inactive.
Turning to `CC=C1NC(=O)[C@H]2CSSCCC=C[C@H](CC(=O)N[C@H](C(C)C)C(=O)N2)OC(=O)[C@H](C(C)C)NC1=O`, in assay [1], the Potency entry is “inactive”. In addition, the molecule was called inactive in assay [2].
Turning to `CCCCCN(CCC12CC3CC(CC(C3)C1)C2)C(=O)NCCCc1ccncc1`, the Potency result in assay [1] is “inactive”. In addition, the molecule was called inactive in assay [2].
Regarding `O=C(NCCS(=O)(=O)c1ccc(C(F)(F)F)cn1)c1ccc(Cl)cc1`, the Potency entry in assay [1] was “inactive”. Further, in assay [2], the result was inactive.
With `Nc1ccccc1NC(=O)c1ccc(CNc2nccc(-c3cccnc3)n2)cc1`, the Potency entry in assay [1] is “inactive”. Besides, the result in assay [2] was inactive.
Turning to `CN1CC[C@@H](c2c(O)cc(O)c3c(=O)cc(-c4ccccc4Cl)oc23)[C@@H](O)C1`, in assay [1], the Potency was 34500 nM (active). For the same molecule, in assay [2], the molecule was called inactive.
For the molecule `Cc1ccc(C(=O)Nc2ccc(CN3CCN(C)CC3)c(C(F)(F)F)c2)cc1C#Cc1cnc2cccnn12`, in assay [2], the call was inactive.
Take `CC(C)C[C@H](NC(=O)CNC(=O)c1cc(Cl)ccc1Cl)B(O)O`: the Potency result in assay [1] is “inactive”. In addition, the molecule was called inactive in assay [2].
Turning to `Cc1cc(Nc2cc(NC(=O)c3c(Cl)cccc3Cl)ccn2)nc(N)n1`, the Potency in assay [1] is 194 nM (active). Besides, the outcome in assay [2] was inactive.
The corresponding values for `CCC(=C(c1ccccc1)c1ccc(OCCN(C)C)cc1)c1ccccc1` are “inactive” and “inactive”.
The corresponding values for `Cc1cn(-c2cc(NC(=O)c3ccc(C)c(Nc4nccc(-c5cccnc5)n4)c3)cc(C(F)(F)F)c2)cn1` are “inactive” and “inactive”.
The corresponding values for `N#Cc1c(O)c2c(-c3ccc(-c4ccccc4O)cc3)csc2[nH]c1=O` are “inactive” and “inactive”.
As for `CCN1CCN(CC(=O)Nc2ccc(-c3cccc4c(=O)cc(N5CCOCC5)oc34)c3sc4ccccc4c23)CC1`, the Potency result in assay [1] was “inactive”. The molecule was called inactive in assay [2].
`C=CCn1c(=O)c2cnc(Nc3ccc(N4CCN(C)CC4)cc3)nc2n1-c1cccc(C(C)(C)O)n1`: the Potency in assay [1] is 43.4 nM (active). Also, in assay [2], the outcome was inactive.
